The campaign covered roughly 4,000 compounds. About 60 (2%) were called active.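 Rule for the calls: active = duplicate-averaged calcium fluorescence ratio at least three times the standard deviation of buffer wells, a nonspecific response in parental cells; inactive = the rest.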 This excerpt belongs to a sample that is enriched for actives.
Test: calcium flux effects in cells lacking MrgX1 – parental HEK293 cells, Fluo-4 calcium flux, counter-screen for MrgX1 antagonist project, confirmation (AID 624111)
Details: parental HEK293, Fluo-4 calcium fluorescence, FDSS; at 10 µM

| SMILES | fluorescence ratio F(max-min)/F0 |
| --- | --- |
| CCN(c1cccc(C)c1)S(=O)(=O)c1ccc(-c2coc(C)n2)cc1 | inactive |
| O=C(Cc1ccccn1)c1ccc(O)cc1O | inactive |
| Cc1cc2oc3ccc(NCCC4CCCN4C)cc3c(=O)c2cc1C (stereo not drawn) | inactive |
| Cc1nn(-c2ccccc2)c2c1C(c1ccc(F)cc1)C(C#N)=C(N)O2 (stereo not drawn) | inactive |
| NC(=O)c1c(Nc2nc3c(F)cccc3s2)sc2c1CCCC2 | inactive |
| Clc1ccc(C=NC23CN4CN(CN(C4)C2)C3)cc1 | inactive |
| COC(=O)Cc1cc(=O)n(-c2nc3ccccc3s2)[nH]1 | inactive |
| S=C(NCc1ccc(Cl)cc1)NC12CC3CC(CC(C3)C1)C2 | inactive |
| O=C(COC(=O)C1CCN(S(=O)(=O)c2ccc3c(c2)OCCO3)CC1)Nc1ccccc1OC(F)F | inactive |
| CCOc1ccc2nc(/N=C/c3nc(-c4ccccc4)oc3O)sc2c1 | 0.438 (active) |
| COc1ccc(NC(=O)c2cc(-c3ccc(C)o3)nc3ccccc23)cc1 | inactive |
| CCOC(=O)C1=C(O)CSC1=Nc1cccc(Cl)c1 | inactive |
| Cc1ccc2c(C)c(C(=O)N(C)CCC3CCCCO3)oc2c1C (stereo not drawn) | inactive |
| CCN(CC)CC(=O)Nc1nn(-c2ccccc2)nc1C(N)=O | inactive |
| CCN(CC)c1ccc2oc(=O)c(C)nc2c1 | 0.549 (active) |
| CCCCC(=O)Nc1ccc2c(c1)C(=O)NC2=O | inactive |
| COc1cc(C2/C(=C(\O)c3ccc4c(c3)CC(C)O4)C(=O)C(=O)N2Cc2ccco2)ccc1O (stereo not drawn) | inactive |
| CN1/C(=C\C=C2\N=C(c3ccc(F)cc3)OC2=O)C(C)(C)c2ccccc21 | inactive |
| CCC1CCCCN1CCNC(=O)c1[nH]c(C)c(C(C)=O)c1C (stereo not drawn) | inactive |
| Cc1nc(N2CCN(c3ccccn3)CC2)c2c(C)c(C(=O)Nc3ccc(F)c(Cl)c3)sc2n1 | inactive |
| CCOCc1nnc(NC(=O)CCC2CCCCC2)s1 | inactive |
| Cc1ccc2nc(Nc3ccccc3)cc(C)c2c1 | inactive |
| COc1cc(C)c(C)cc1S(=O)(=O)N1CCCc2ccccc21 | inactive |
| O=C(COc1ccc(Cl)cc1)NC(=S)Nc1ccccc1N1CCOCC1 | inactive |
| Cc1onc(-c2ccccc2)c1C(=O)NNC(=S)NC(=O)c1ccc(F)cc1 | inactive |

| SMILES | fluorescence ratio F(max-min)/F0 |
| --- | --- |
| C=CCOc1cccc(C2C(C(=O)c3ccc(C)o3)=C(O)C(=O)N2c2nnc(C)s2)c1 (stereo not drawn) | inactive |
| CCOC(=O)Cc1csc(SCc2cc(=O)oc3cc(O)ccc23)n1 | inactive |
| O=C(C1CCN(S(=O)(=O)c2cnc[nH]2)CC1)N1CCN(Cc2ccc3c(c2)OCO3)CC1 | inactive |
| OCCn1c(-c2ccccc2)csc1=Nc1ccccc1 | inactive |
| Cc1ccc(NC2(C#N)C(=O)Nc3ccccc32)cc1 (stereo not drawn) | inactive |
| C=CCNC(=O)c1cc(-c2ccccc2O)on1 | inactive |
| CC(C)NC(=S)Nc1cccc2cnccc12 | inactive |
| COc1ccc(C(=O)Nc2c(N)nc(SCC(=O)N3CCC(C)CC3)[nH]c2=O)cc1OC | inactive |
| Cc1ccc2nc(-c3ccc(NC(=O)CN(C)S(=O)(=O)c4ccccc4)cc3)sc2c1 | inactive |
| Cc1ccc2cc(/C=N/Nc3ccc(C(=O)O)cc3)c(Cl)nc2c1 | inactive |
| CC1(C(=O)O)CCC(C(=O)Nc2ccc(Cl)c(Cl)c2)C1(C)C (stereo not drawn) | inactive |
| COc1ccc(Cc2nc(-c3ccccn3)no2)cc1OC | inactive |
| O=C(Nc1ccccc1Cl)N1CCN(c2ccc3nncn3n2)CC1 | inactive |
| Cc1nc(C)c(-c2csc(NCCc3ccccc3)n2)s1 | inactive |
| O=C(Cc1nc2ccccc2[nH]c1=O)c1ccc(Cl)cc1 | inactive |
| CN(C)CCn1c(=S)[nH]c2ccc(Cl)cc2c1=O | inactive |
| O=C(CN1CCN(c2ccccn2)CC1)NC1CCCCC1 | inactive |
| CCOC(=O)c1[nH]c2ccc(C)cc2c1N=C(C)N(C)C | inactive |
| COC(=O)c1c(NC(=O)c2c(Cl)cnn2C)sc(C)c1C | inactive |
| COc1cccc(CCNC(=O)COc2cccc3c2OC(C)(C)C3)c1 | inactive |
| CCCc1cc(=S)n2c([nH]c3ccccc32)c1C#N | inactive |
| COc1ccc(C(=O)CSc2n[nH]c(N)n2)cc1 | inactive |
| CCOC(=O)c1cn(Cc2cccc(C)c2)nn1 | inactive |
| O=C(CSc1nncn1-c1cccnc1)N1CCOCC1 | inactive |
| Cc1cccc(NC(=O)C(C)N2C(=O)C3C4CC(C(Br)C4Br)C3C2=O)c1 (stereo not drawn) | inactive |

| SMILES | fluorescence ratio F(max-min)/F0 |
| --- | --- |
| Fc1cccc(Cl)c1COc1ccc(-c2nnco2)cc1 | inactive |
| CCc1cc(=O)oc2cc(C)cc(OCC(=O)N3CCC[C@@H]3C(=O)O)c12 | inactive |
| C=CCNC(=O)c1csc(-c2ccccc2)n1 | inactive |
| OCc1ccc(OCCCOc2cccc3cccnc23)cc1 | inactive |
| Cc1cccc(NC(=O)COc2ccccc2C)n1 | inactive |
| Cc1cccn2c(=O)c(/C=C3\SC(=S)N(CC(C)C)C3=O)c(NCCCOC(C)C)nc12 | 0.164 (active) |
| CC(Oc1ccc(F)cc1)C(=O)Nc1ccccc1C(=O)NC1CC1 (stereo not drawn) | inactive |
| CCc1nnc(NC(=O)CSc2nc3c(c(=O)n2-c2ccccc2OC)SCC3)s1 | inactive |
| CCOc1ccc(C(=O)NC2CCN(S(=O)(=O)CC)CC2)cc1 | inactive |
| COC(=O)c1ccc(C2C3=C(Nc4nnnn42)c2ccccc2OC3)cc1 (stereo not drawn) | inactive |
| O=C(NC1CCCCC1)C1c2ccccc2C(=O)N1Cc1ccco1 (stereo not drawn) | inactive |
| COc1cccc(CNC(=O)C2CCN(S(=O)(=O)c3cccc4cccnc34)CC2)c1 | inactive |
| O=C1CCCc2c1nc(-c1cccc(Cl)c1)n2O | inactive |
| COC(=O)c1ccc(COC(=O)C2CCN(S(=O)(=O)c3c(Cl)cccc3Cl)CC2)o1 | inactive |
| COCCCNC(=O)C1CCN(c2ccc(N3CCOCC3)nn2)CC1 | inactive |
| O=C(CCN1CCc2ccccc2C(O)(c2ccccc2)C1)c1ccc2c(c1)OCCO2 (stereo not drawn) | inactive |
| CCNC(=O)c1c(O)c2cccc3c2n(c1=O)CC3 | inactive |
| Nc1cc(OC(=O)c2ccccc2Br)nn1S(=O)(=O)c1ccccc1 | inactive |
| O=C(Nc1cccc(Cl)c1)c1cncn1-c1ccc(F)cc1 | inactive |
| CCc1ccc(N(CC(=O)Nc2sc3c(c2C(=O)OC)CCCC3)S(C)(=O)=O)cc1 | inactive |
| CCC(C)c1ccccc1N1CC(C(=O)N2CCN(S(=O)(=O)c3ccc(F)cc3)CC2)CC1=O (stereo not drawn) | inactive |
| C(=N\n1cnnc1)/c1cccnc1 | inactive |
| CC(=O)Nc1ccc(OC(=O)COc2ccc(Br)cc2)cc1 | inactive |

Reference: PubChem BioAssay AID624111 (Johns Hopkins Ion Channel Center, 2012)
